What all share (assay): DAPPL (digital affinity profiling via proximity ligation, sequencing); 10 mM Tris-HCl pH 7.5, 50 mM NaCl, 1 mM DTT, 4% glycerol, room temperature, 30 min; GST-TFs on glutathione beads, 16-mer random dsDNA library, 0.1% formaldehyde crosslink after washing; high values mean tight binding
One assay concerns the target T1, FLI1 (Homo sapiens, UniProt Q01543 1-452).
T1 sequence: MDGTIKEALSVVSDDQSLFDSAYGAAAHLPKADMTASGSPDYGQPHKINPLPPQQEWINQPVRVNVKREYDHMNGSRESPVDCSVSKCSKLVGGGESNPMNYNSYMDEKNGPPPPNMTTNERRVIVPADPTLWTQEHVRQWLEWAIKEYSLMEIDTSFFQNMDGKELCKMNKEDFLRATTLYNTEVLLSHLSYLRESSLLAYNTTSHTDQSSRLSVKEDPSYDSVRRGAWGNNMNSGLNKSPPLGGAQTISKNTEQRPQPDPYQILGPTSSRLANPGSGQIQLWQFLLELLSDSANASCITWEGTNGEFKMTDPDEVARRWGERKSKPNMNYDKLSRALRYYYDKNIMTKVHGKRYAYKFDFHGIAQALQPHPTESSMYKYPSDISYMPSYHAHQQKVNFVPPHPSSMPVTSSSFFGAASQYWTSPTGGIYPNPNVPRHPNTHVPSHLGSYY
Particulars: protein: recombinant; tags: N-terminal GST; dsDNA, one strand shown. An outline of the steps:
(§1)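 After expression in yeast as GST fusions, human transcription factors were bound to glutathione beads, DNA-barcoded and mixed with a tag-only sample. The pools were incubated with 200 nmole of a 16-mer random double-stranded DNA library in Tris/NaCl/DTT/glycerol buffer (30 min, room temperature), washed and crosslinked with 0.1% formaldehyde. Proximity ligation with BsaI/T4 ligase ran for 1 h at 37 °C, before PCR amplification and sequencing on an Illumina NextSeq500. Binding signal is a hexamer's read frequency for a factor divided by its frequency for the tag-only sample.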

The target of a further assay is T2, ELK1 (Homo sapiens, UniProt P19419 1-428).
T2 sequence: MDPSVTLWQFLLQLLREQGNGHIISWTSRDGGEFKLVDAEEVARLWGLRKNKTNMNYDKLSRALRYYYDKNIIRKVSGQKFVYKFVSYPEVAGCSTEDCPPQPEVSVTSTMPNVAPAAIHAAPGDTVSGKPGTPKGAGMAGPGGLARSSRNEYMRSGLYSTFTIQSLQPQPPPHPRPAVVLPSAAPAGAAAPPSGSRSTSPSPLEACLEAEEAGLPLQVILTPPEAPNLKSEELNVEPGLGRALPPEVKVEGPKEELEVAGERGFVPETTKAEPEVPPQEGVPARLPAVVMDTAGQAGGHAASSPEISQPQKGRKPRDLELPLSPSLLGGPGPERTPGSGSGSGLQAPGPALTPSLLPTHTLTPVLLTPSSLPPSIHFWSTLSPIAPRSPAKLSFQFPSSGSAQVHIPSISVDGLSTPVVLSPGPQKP
The conditions noted are these: protein: recombinant; tags: N-terminal GST; dsDNA, one strand shown. An outline of the steps: as §1

The next assay has as its target T3, GABPA (Homo sapiens, UniProt Q06546 1-454).
T3 sequence: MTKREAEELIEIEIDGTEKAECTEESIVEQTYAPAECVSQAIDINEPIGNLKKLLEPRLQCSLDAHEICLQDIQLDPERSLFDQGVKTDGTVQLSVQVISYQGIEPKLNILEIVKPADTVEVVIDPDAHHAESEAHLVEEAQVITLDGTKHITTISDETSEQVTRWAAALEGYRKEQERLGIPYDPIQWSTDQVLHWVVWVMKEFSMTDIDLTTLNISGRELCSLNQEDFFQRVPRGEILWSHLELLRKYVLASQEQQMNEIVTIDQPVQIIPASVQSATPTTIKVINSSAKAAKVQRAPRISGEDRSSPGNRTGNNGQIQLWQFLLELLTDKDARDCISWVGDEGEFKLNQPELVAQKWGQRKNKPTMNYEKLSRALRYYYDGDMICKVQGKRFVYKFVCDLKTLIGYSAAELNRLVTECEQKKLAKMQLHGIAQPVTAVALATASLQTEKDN
Particulars: protein: recombinant; tags: N-terminal GST; dsDNA, one strand shown. In a few lines:
as §1

The next assay has as its target T4, ERG (Homo sapiens, UniProt P11308 1-479).
T4 sequence: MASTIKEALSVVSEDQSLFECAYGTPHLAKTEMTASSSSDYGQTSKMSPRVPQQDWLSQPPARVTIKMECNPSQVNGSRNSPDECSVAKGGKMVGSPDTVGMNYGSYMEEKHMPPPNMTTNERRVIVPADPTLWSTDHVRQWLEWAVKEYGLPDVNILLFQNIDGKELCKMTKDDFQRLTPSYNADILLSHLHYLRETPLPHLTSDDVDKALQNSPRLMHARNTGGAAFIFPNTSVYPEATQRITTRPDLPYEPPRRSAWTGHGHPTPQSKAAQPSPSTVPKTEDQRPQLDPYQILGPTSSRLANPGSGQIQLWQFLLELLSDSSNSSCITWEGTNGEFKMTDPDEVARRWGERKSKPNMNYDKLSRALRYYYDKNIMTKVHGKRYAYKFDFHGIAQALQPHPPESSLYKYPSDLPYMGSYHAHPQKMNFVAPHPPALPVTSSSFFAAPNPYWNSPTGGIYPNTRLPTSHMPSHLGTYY
The conditions noted are these: protein: recombinant; tags: N-terminal GST; dsDNA, one strand shown. In a few lines: as §1

In the next assay the target is ELF1 (Homo sapiens, UniProt P32519 1-619). Particulars: protein: recombinant; tags: N-terminal GST; dsDNA, one strand shown. In a few lines:
as §1

A further assay has as its target T5, EHF (Homo sapiens, UniProt Q9NZC4 1-300).
T5 sequence: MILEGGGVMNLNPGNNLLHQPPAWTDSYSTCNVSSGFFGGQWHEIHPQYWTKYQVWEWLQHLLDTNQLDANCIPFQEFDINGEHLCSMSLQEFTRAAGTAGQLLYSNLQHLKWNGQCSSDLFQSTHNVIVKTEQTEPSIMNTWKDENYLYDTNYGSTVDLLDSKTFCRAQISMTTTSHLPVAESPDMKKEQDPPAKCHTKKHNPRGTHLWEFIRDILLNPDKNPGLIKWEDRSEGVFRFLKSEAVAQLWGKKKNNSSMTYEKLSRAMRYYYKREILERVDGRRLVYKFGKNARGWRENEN
Particulars: protein: recombinant; tags: N-terminal GST; dsDNA, one strand shown. In a few lines:
as §1

The next assay addresses SPI1 (Homo sapiens, UniProt P17947 1-270). The conditions noted are these: protein: recombinant; tags: N-terminal GST; dsDNA, one strand shown. An outline of the steps: as §1
A further assay has as its target SPIB (Homo sapiens, UniProt Q01892 1-262). Particulars: protein: recombinant; tags: N-terminal GST; dsDNA, one strand shown. In a few lines: as §1
Another assay addresses T6, ELK3 (Homo sapiens, UniProt P41970 1-407).
T6 sequence: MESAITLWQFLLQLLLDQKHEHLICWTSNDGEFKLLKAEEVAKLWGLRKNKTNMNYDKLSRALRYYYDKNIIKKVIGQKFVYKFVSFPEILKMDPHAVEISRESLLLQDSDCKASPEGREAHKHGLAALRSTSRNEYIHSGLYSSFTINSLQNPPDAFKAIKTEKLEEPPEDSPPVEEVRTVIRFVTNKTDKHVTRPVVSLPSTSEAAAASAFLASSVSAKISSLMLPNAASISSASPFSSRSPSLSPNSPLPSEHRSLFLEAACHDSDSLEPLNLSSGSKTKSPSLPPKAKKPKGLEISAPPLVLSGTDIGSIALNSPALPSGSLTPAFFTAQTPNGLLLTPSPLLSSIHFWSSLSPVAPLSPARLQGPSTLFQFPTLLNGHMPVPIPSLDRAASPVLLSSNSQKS
Particulars: protein: recombinant; tags: N-terminal GST; dsDNA, one strand shown. In a few lines:
as §1

The target in the next assay is T7, FEV (Homo sapiens, UniProt Q99581 1-238).
T7 sequence: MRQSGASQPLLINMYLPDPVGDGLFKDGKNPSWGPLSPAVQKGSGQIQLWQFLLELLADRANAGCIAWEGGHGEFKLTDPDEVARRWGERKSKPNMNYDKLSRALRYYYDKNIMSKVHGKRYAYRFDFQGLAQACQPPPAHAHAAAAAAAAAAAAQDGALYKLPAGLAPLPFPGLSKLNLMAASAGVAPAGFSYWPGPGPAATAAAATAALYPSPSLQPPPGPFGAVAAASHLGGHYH
Particulars: protein: recombinant; tags: N-terminal GST; dsDNA, one strand shown. An outline of the steps:
as §1

For the next assay, the target named is ETV5 (Homo sapiens, UniProt P41161 1-510). Particulars: protein: recombinant; tags: N-terminal GST; dsDNA, one strand shown. An outline of the steps: as §1
Chain of ETV5 (P41161 whole entry): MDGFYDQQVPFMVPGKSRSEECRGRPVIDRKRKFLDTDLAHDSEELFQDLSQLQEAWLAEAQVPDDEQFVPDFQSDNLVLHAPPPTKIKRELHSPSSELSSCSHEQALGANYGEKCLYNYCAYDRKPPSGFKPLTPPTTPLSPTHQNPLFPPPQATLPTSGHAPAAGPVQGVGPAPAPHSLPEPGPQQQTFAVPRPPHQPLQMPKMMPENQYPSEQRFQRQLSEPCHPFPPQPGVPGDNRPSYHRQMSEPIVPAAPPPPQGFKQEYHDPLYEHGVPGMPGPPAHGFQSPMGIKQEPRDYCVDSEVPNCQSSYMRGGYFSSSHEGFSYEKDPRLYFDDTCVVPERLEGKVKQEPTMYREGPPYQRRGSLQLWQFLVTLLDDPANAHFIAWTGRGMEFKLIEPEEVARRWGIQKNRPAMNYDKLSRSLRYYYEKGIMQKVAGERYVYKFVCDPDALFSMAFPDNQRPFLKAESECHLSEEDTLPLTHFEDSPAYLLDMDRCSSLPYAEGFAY
A further assay deals with HSF1 (Homo sapiens, UniProt Q00613 1-529). Particulars: protein: recombinant; tags: N-terminal GST; chain copies: 3; dsDNA, one strand shown. An outline of the steps: as §1
Chain of HSF1 (Q00613 whole entry): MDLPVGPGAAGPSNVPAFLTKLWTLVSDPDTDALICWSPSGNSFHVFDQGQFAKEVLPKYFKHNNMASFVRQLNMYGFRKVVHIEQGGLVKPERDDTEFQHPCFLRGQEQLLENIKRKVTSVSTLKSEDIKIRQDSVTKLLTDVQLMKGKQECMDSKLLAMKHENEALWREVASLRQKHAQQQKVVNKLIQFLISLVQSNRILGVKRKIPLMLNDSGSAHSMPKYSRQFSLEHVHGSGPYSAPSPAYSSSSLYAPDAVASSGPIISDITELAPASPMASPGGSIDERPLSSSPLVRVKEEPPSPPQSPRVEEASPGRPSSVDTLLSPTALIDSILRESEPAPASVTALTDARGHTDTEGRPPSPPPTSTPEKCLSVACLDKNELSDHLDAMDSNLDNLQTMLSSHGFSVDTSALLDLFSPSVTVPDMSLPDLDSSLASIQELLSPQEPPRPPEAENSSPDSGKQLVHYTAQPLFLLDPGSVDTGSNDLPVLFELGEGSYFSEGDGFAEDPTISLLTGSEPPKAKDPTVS
The target in the next assay is T8, SPIC (Homo sapiens, UniProt Q8N5J4 1-248).
T8 sequence: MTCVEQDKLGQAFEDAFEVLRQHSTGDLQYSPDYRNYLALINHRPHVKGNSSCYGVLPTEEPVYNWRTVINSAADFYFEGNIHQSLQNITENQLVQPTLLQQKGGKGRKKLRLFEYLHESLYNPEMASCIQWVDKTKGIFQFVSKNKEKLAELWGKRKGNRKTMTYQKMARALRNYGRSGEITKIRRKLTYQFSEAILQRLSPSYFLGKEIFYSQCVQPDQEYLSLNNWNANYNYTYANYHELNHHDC
The conditions noted are these: protein: recombinant; tags: N-terminal GST; dsDNA, one strand shown. In a few lines:
as §1

The next assay deals with ELF4 (Homo sapiens, UniProt Q99607 1-663). Particulars: protein: recombinant; tags: N-terminal GST; dsDNA, one strand shown. In a few lines:
as §1

A further assay addresses T9, ELK4 (Homo sapiens, UniProt P28324-2 1-405).
T9 sequence: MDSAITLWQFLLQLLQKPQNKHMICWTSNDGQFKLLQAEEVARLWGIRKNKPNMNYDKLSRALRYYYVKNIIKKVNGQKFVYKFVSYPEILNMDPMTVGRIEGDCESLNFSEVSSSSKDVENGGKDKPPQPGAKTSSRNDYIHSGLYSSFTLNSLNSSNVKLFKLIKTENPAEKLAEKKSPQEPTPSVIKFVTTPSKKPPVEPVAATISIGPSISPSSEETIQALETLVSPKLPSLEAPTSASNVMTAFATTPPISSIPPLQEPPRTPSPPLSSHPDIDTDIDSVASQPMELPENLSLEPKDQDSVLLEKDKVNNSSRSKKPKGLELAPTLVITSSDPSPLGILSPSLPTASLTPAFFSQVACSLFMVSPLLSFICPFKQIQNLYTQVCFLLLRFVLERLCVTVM
Particulars: protein: recombinant; tags: N-terminal GST; dsDNA, one strand shown. In a few lines: as §1

The target in the next assay is T10, ETV2 (Homo sapiens, UniProt O00321 1-342).
T10 sequence: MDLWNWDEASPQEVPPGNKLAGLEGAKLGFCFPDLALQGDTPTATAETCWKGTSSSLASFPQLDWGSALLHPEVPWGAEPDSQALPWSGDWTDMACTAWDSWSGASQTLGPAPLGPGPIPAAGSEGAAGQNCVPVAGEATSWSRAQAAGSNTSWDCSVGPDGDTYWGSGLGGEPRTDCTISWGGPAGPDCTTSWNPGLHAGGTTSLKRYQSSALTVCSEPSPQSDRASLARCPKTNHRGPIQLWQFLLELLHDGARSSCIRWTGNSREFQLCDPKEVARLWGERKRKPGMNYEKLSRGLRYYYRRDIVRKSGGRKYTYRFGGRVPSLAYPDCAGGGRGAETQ
Particulars: protein: recombinant; tags: N-terminal GST; dsDNA, one strand shown. An outline of the steps: as §1

The target of the next assay is T11, ELF3 (Homo sapiens, UniProt P78545 1-371).
T11 sequence: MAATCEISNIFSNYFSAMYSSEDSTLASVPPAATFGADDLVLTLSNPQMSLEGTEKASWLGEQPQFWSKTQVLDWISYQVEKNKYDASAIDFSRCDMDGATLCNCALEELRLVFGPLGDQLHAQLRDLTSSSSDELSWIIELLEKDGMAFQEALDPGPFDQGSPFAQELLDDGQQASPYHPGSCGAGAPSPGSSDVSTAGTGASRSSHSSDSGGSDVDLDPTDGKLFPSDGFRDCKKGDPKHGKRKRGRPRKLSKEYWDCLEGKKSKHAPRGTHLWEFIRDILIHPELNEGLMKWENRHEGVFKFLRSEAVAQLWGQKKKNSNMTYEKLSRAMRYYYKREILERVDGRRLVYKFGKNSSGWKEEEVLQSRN
Particulars: protein: recombinant; tags: N-terminal GST; dsDNA, one strand shown. An outline of the steps: as §1

Another assay deals with ETV1 (Homo sapiens, UniProt P50549 1-477). Particulars: protein: recombinant; tags: N-terminal GST; dsDNA, one strand shown. In a few lines: as §1
Chain of ETV1 (P50549 whole entry): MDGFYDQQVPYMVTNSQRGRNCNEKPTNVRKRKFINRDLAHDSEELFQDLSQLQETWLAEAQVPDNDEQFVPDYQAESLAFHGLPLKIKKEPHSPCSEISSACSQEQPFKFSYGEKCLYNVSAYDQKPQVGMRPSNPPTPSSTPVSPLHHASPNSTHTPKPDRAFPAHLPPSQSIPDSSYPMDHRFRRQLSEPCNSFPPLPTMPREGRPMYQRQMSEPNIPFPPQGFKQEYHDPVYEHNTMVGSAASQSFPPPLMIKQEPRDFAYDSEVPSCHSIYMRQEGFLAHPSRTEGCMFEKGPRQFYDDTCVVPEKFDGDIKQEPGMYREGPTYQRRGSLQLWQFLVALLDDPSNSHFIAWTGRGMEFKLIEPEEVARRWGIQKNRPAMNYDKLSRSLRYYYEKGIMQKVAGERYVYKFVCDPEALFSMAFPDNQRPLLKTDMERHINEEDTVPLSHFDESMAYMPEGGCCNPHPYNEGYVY

Chain of ELF4 (Q99607 whole entry): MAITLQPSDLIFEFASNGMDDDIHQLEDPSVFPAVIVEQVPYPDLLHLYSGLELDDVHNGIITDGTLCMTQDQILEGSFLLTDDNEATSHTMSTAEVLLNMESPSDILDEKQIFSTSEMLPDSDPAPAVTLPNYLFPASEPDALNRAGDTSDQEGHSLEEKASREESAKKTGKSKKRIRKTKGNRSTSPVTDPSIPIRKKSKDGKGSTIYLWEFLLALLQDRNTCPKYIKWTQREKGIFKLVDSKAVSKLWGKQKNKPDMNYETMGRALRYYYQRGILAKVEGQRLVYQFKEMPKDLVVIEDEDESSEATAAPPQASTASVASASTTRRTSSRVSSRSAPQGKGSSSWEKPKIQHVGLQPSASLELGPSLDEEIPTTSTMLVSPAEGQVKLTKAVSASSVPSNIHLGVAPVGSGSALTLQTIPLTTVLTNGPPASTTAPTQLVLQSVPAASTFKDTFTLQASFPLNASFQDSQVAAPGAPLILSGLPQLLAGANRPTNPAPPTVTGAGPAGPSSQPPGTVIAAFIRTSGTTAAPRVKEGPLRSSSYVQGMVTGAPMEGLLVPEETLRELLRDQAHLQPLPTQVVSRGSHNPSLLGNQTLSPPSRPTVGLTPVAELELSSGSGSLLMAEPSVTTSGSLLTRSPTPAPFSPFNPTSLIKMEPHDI
Chain of SPIB (Q01892 whole entry): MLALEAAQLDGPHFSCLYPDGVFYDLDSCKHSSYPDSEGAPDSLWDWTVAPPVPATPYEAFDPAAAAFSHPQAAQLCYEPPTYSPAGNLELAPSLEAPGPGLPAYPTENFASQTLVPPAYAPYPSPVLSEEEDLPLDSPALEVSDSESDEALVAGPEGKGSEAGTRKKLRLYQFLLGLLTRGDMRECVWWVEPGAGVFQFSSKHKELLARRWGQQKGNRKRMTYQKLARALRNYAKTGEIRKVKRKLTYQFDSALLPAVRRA
Chain of ELF1 (P32519 whole entry): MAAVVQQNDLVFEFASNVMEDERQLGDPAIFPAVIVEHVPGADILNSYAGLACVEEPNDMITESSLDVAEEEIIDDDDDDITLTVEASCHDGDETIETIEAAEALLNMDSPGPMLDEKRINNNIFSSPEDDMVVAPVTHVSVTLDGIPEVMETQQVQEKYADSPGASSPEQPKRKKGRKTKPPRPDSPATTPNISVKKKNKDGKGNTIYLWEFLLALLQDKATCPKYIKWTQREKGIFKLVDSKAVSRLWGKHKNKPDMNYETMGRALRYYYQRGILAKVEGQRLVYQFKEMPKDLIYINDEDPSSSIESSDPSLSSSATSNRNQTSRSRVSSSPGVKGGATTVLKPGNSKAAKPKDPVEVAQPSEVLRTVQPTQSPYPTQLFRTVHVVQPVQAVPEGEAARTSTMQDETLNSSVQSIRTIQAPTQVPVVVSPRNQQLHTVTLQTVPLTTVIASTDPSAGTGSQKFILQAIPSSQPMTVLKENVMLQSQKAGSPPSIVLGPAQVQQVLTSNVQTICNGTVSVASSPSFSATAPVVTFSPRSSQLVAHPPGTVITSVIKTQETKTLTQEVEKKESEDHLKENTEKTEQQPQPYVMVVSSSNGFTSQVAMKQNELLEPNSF

As for AACACG, the binding signal was 1.26 fold enrichment (6-mer frequency, TF over GST control) with FLI1; 1.23 fold enrichment (6-mer frequency, TF over GST control) with ELK1; 1.1 fold enrichment (6-mer frequency, TF over GST control) in the assay with GABPA; 1.22 fold enrichment (6-mer frequency, TF over GST control) in the assay with ERG; 1.18 fold enrichment (6-mer frequency, TF over GST control) with ELF1; 1.14 fold enrichment (6-mer frequency, TF over GST control) with EHF. Also, the binding signal with SPI1 is 1.17 fold enrichment (6-mer frequency, TF over GST control); in the assay with SPIB, 1.13 fold enrichment (6-mer frequency, TF over GST control); with ELK3 it was 1.16 fold enrichment (6-mer frequency, TF over GST control); in the assay with FEV it was 1.19 fold enrichment (6-mer frequency, TF over GST control); with ETV5, 1.25 fold enrichment (6-mer frequency, TF over GST control); in the assay with HSF1, 1.02 fold enrichment (6-mer frequency, TF over GST control). Besides, the binding signal is 1.33 fold enrichment (6-mer frequency, TF over GST control) with SPIC; 1.24 fold enrichment (6-mer frequency, TF over GST control) with ELF4; 1.22 fold enrichment (6-mer frequency, TF over GST control) with ELK4; 1.07 fold enrichment (6-mer frequency, TF over GST control) in the assay with ETV2; 1.19 fold enrichment (6-mer frequency, TF over GST control) with ELF3; 1.24 fold enrichment (6-mer frequency, TF over GST control) with ETV1.

The values are drawn from PMC7862700, “An all-to-all approach to the identification of sequence-specific readers for epigenetic DNA modifications on cytosine”.
